FMDV inh: High Throughput Screening for Foot and Mouth Disease Virus Antivirals; AID 1159524, 2015; Potency, µM (highest dose often 57.9 µM), inactives show at the top dose activity change, negative = inhibition, hits mostly inhibitors; FMDV antiviral cell-based qHTS; 410,000 tested, 1.2% active; calls by dose curve; tested in HEK293T cells; further: read-out not given here; potency means the concentration at half of the fitted maximal effect; on the % scale 0 is the no-effect control and ±100 the full control effect; nearly all actives have a fitted effect of over 45% in size
SARS PLP yeast: qHTS of Yeast-based Assay for SARS-CoV PLP; S. cerevisiae expressing SARS-CoV PLpro, growth rescue; Potency, µM (highest dose often 32.9 µM), without a hit: at the highest dose activity, positive = growth rescue, most hits filed as activators; 330,000 tested, 0.19% active; calls by dose curve; further: potency means the concentration at half of the fitted maximal effect; 0% is about no effect; nearly all actives have a fitted effect of over 55% in size
HCMV inh: qHTS Assay for inhibitors of the human cytomegalovirus (HCMV) | 410,000 tested, 4.5% active | activity change, negative = inhibition, % at 57.5 µM | HFF cells, HCMV-luciferase reporter, 72 h; stronger effect = lower value; in the data active means activity change below about -60%; inconclusive means no clear call, values can overlap the other calls; inactive means above about -39%; further: on the % scale 0 is the no-effect control and ±100 the full control effect
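Human foreskin fibroblasts infected with luciferase-reporter HCMV at MOI 1 PFU/cell, compounds at two doses. Luciferase measured 72 h post infection; normalized to buffer-only basal and Salinomycin (10uM) controls.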
HCV inhibitor: qHTS Assay for Inhibitors of Hepatitis C Virus (HCV); Huh7.5.1 HCVcc-Cre infection, luciferase reporter, 44 h; Potency, µM (doses to about 41.8 µM), for the others: at the highest dose activity change, negative = inhibition, actives largely listed as inhibitors; 340,000 tested, 3.4% active; AID 651820, 2012; active means well fitted inhibition curve with a large enough effect; inconclusive means small, poorly fitted or top-dose-only effect, or another doubt; inactive means no such curve, though single readings can be large or run the other way; further: potency means the concentration at half of the fitted maximal effect; on the % scale 0 is the no-effect control and ±100 the full control effect
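Cells (1,000/well) were plated 4 h before compound, then infected with HCVcc-Cre virus (~0.5 moi). After 44 h further culture, infection was read as luciferase luminescence following a 15 min substrate incubation at room temperature.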
LASV entry inh: qHTS for Inhibitors of binding or entry into cells for Lassa Virus | Lassa virus pseudotype entry inhibition, cell reporter | 300,000 tested, 1.2% active | Potency, µM (highest dose often 37.9 µM), inactives show at the top dose activity change, negative = inhibition, usual class: inhibitors; calls by dose curve; tested in HEK293 cells; further: potency means the concentration at half of the fitted maximal effect; on the % scale 0 is the no-effect control and ±100 the full control effect; nearly all actives have a fitted effect of over 50% in size
Marburg entry inh: qHTS for inhibitors of binding or entry into cells for Marburg Virus | Potency, µM (series often up to 37.8 µM), inactives show at the highest dose activity change, negative = inhibition, actives largely listed as inhibitors | 300,000 tested, 1.8% active | Marburg virus pseudotyped entry inhibition, cell reporter; calls by dose curve; tested in HEK293 cells; further: potency means the concentration at half of the fitted maximal effect; on the % scale 0 is the no-effect control and ±100 the full control effect
* hit, by the source's call; u = inconclusive; x = not tested or not shown; ! = not active in a repeat; [ ] = another dose, or the depositor's remark. Rows were chosen to be rich in hits. Some 8% of all compounds tested hit in one or more screens of this group.

SMILES	FMDV inh	SARS PLP yeast	HCMV inh	HCV inhibitor	LASV entry inh	Marburg entry inh
CCc1nn(CCCC(=O)NCc2ccccc2Br)c(=O)c2cc3occc3n12	-13%	-12%	-68*!	38%	x	0%[46.1 µM]
CCCCC(=O)Nc1ccc(C(N)=O)cc1	20%	u	39	29%	1%	16%
CCCN(CCC)C(=O)Cn1c(=O)n(-c2ccc(Cl)c(Cl)c2)c(=O)c2c(C)c(C(=O)N(C)C)sc21	-6%	x	73	x	15%[46.1 µM]	x
CCCCCC1CCC(c2n[nH]c(=S)n2C)CC1 (stereo not given)	7%	1%	-82*	-3%	u	u
N#CCC(=O)Nc1sc2c(c1C(N)=O)CCCC2	-6%	11%	-62*	-4%	x	x
COc1ccc2c(Sc3ccccc3)c(C(=O)N3CCC(C)CC3)[nH]c2c1	98%	x	32	x	8%[46.1 µM]	3%[46.1 µM]
COc1cccc(-n2cc(C(=O)NCc3ccc(C)cc3)c3ccccc3c2=O)c1	-1%	x	-35	x	10%[46.1 µM]	x
O=C(CSc1nnc(Cc2cccs2)n1-c1ccccc1)NC1CCCCC1	7%	2%	-26	-14%	14µM*	-19%
CCC(=O)Nc1ccc(Cl)c(NC(=O)c2cccc(OC)c2)c1	6%	0%	-88*	u	-6%[46.1 µM]	-11%[46.1 µM]
O=C(COC(=O)c1ccccc1Nc1ccccc1)NCc1ccccc1	7%	-12%	22	5%	8%	15%
CCc1ccc(C(=O)c2cn(CC(=O)Nc3ccc(F)c(F)c3)c3cc(OC)c(OC)cc3c2=O)cc1	u	x	-67*	x	-26%[46.1 µM]	-3%[46.1 µM]
Cc1cccc(NC(=O)C2CCN(S(=O)(=O)c3c(C)noc3/C=C/c3ccco3)CC2)n1	0%	-11%	-66*	u	-18%	-39%
O=C(N/N=C/c1ccoc1)c1ccc(Br)cc1	24%	-2%	-17	5%	x	x
COc1ccccc1NC(=O)C1=C(C)Nc2ncnn2C1c1cccn1C (stereo not given)	-17%	x	5	x	1%[46.1 µM]	x
CCOC(=O)c1cc(C)n(CC2CCC(C(=O)Nc3ccc(OC)cc3)CC2)c1C (stereo not given)	u	x	-34	x	-13%[46.1 µM]	x
COC(=O)c1ccc(N2CCN(C)CC2)c(NC(=O)c2sc3ccccc3c2Cl)c1	-19%	x	-98*	u	4%[46.1 µM]	-3%[46.1 µM]
CCn1c(CC(=O)Nc2ccc(Cl)c(Cl)c2)nnc1SCc1ccc(Cl)cc1	-22%	10%	-100*	9%	24%	-1%
CCOC(=O)c1ccc(NC(=O)c2ccc(NS(C)(=O)=O)cc2)cc1	x	-2%	u	11µM*	-5%	14%
CNC(=O)C(=O)NCCN1CCN(C(=O)c2ccc([N+](=O)[O-])cc2)CC1	-9%	1%	33	13%	-17%	-6%[46.1 µM]
COC(=O)c1c(-c2cccc3ccccc23)csc1NC(=O)Cc1ccc(OC)c(OC)c1	u	-4%	u	5.6µM*	11µM*	u
COc1ccc(-c2nnc3sc(COc4ccc(C)cc4)nn23)cc1	-3%	-14%	-3	23%	13µM*	-1%
CCOc1ccc(CN(CCc2ccc3c(c2)OCO3)Cc2cc(OC)cc(OC)c2)cc1	u	x	19	x	-1%[46.1 µM]	-37%[46.1 µM]
Cc1cc(C)n(CC(=O)NNC(=O)c2cccc(C(F)(F)F)c2)n1	-19%	2%	u	7%	x	x
Cc1c(CCOC(=O)CC23CC4CC(CC(C)(C4)C2)C3)sc[n+]1CC(=O)c1ccccc1	28µM*	0%	-71*	-4%	x	x
CCOc1ccc(OCc2cccc(C(=O)O)c2)cc1	0.89µM*	1%	1	0%	u	u
SMILES	FMDV inh	SARS PLP yeast	HCMV inh	HCV inhibitor	LASV entry inh	Marburg entry inh
COCCOc1cc(NC(=O)c2cccc(OC)c2)c(Cl)cc1Cl	-5%	-1%	-18	u	-7%	-19%[46.1 µM]
CC1(C)Cc2ccccc2-c2nnc(SCC(=O)N3CCN(c4ccccc4)CC3)n21	u	-2%	-92*	u	u	u
CCc1ccccc1N(C)C(=O)c1cn(CC(C)C)c(=O)c2cc(OC)c(OC)cc12	-19%	x	-34	x	u	u
COc1ccc(-c2csc(NC(=O)C3CCN(c4ncnc5sc(C)c(C)c45)CC3)n2)cc1OC	8.9µM*	2%	-100*	2.5µM*	2µM*	4µM*
CC(=O)[C@@]1(O)CC[C@H]2[C@@H]3C[C@H](C)C4=CC(=O)CC[C@]4(C)[C@H]3CC[C@@]21C	28µM*	-37%	u	u	u	-27%
CCOC(=O)c1c(-c2ccc(C)cc2)csc1NC(=O)c1cc(=O)c2cc(C)cc(C)c2o1	-13%	x	5	x	19%[46.1 µM]	1%[46.1 µM]
COc1ccc2ccc(=O)oc2c1CC(O)C(C)(C)O (stereo not given)	-16%	1%	17	10%	x	x
COc1ccc(S(=O)(=O)N(CC(=O)Nc2cccnc2)c2ccc(Cl)cc2)cc1	-6%	x	-104*	x	u	-6%[46.1 µM]
CCS(=O)(=O)Nc1ccc(C2=NN(C(=O)c3ccco3)C(c3ccc(C)cc3)C2)cc1 (stereo not given)	u	23%	-3	u	16µM*	u
O=C(OCC(F)(F)F)c1cccc(COc2ccc3ccccc3c2)c1	u	7%	166	0%	u	1.3µM*
Cc1cccc(CSc2cn(CC(=O)N3CCCC3)c3ccccc23)c1	28%	x	0	x	-21%[46.1 µM]	x
COC(=O)c1[nH]c2ccccc2c1NC(=O)CN1CCN(c2cccc(OC)c2)C(C)C1 (stereo not given)	u	-9%	-103*	u	-14%	u
C/C(=N\Nc1ccc(F)cc1F)c1ccc(Br)s1	6%	-2%	-70*	u	5%[46.1 µM]	1%[46.1 µM]
Cc1oc(C(=O)Nc2ccc(O)cc2)cc1COc1ccccc1	16%	-8%	-36	u	20µM*	u
O=C(COC(=O)CNC(=O)c1ccco1)NCCN1C(=O)CSC1=O	8%	-3%	-62*	-4%	5%	20%
CN1CCN(c2nc(-c3cccs3)cc(C(F)(F)F)n2)CC1	-25%	-1%	-33	2.8µM*	-29%	u
COc1ccc(/C=C(/NC(=O)c2ccco2)C(=O)NCc2ccco2)cc1OC	17%	4%	u	7%	20%	-3%
Cc1noc(C)c1C(=O)NCCc1ccc(Cl)cc1	6%	1%	-15	13%	12%	5%
S=C(NCCc1ccc(Cl)cc1)NC1CC1	26%	1%	-75*	11%	x	x

Bioassay records deposited in PubChem by National Center for Advancing Translational Sciences (NCATS).
